NR0B1 inh = NR0B1 (DAX1) inhibition; 0.99% of 340,000 active; P51843; HEK293 Gal4-DAX1 luciferase reporter, luminescence; inhibition, % at 6.75 µM; AID 504766;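 active = inhibition above the mean over all tested compounds plus 3 SD, cut at about 4.2% in these data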;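 note: 0% = DAX1-transfected cells with DMSO and 100% = empty-vector control cells with DMSO; inhibition shows as a rise in luminescence from relieved DAX1 repression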
Target sequence (P51843 207-470 limits assumed): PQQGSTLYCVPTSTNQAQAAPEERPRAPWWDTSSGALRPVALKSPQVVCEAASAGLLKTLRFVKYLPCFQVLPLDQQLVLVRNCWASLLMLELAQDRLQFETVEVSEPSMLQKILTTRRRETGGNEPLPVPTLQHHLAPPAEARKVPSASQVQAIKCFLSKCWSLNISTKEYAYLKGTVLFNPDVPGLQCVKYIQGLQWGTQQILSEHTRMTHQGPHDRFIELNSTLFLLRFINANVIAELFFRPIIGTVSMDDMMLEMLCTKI
AHR act = human AHR activation; 2.5% of 320,000 active; P35869; activation, % at 5 µM; AHR-responsive luciferase reporter cells, luminescence; AID 2796; in the data active = activation above about 47%;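 note: 0% = vehicle wells and 100% = reference agonist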
HSF1 activator = increases HSF-1 driven luciferase reporter signal; 1.7% of 300,000 active; AID 504408; activation, % at 9 µM; NIH3T3-HGL HSF-1 luciferase reporter, MG132, 8 h; 100% = twice DMSO control signal;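 active = mean replicate activation of at least 50% with a set share of replicates each reaching 50%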;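 note: 0% = median of the neutral control wells and 100% = twice that signal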
GAA850 FXN act = increases GAA850 frataxin promoter reporter activity; HEK293 lucGAA850 FXN promoter luciferase reporter, 24 h; percent of 10 µM SAHA response; activation, % at 6 µM; 0.56% of 360,000 active;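 active = activation above the average of all compounds screened plus 3 SD, cutoff fixed separately per campaign, cut at about 7.5% in these data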;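 note: 0% = DMSO wells and 100% = 10 µM SAHA wells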
HSP90 refold inh = inhibitors of HSP90 luciferase refolding in rabbit reticulocyte lysate; AID 1789; 0.91% of 290,000 active; luciferase refolding luminescence, 3 h; inhibition, % at 5.6 µM;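 active = inhibition above the screen-wide mean plus 3 SD, computed separately per campaign, cut at about 16% in these data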;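 note: 0% = DMSO wells and 100% = 60 µM geldanamycin wells; inhibitors lower the luminescence because luciferase stays unfolded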
HSF1 inh = HSF1 inhibition; NIH3T3-HGL HSE-luciferase, MG132-induced, luminescence 8 h; stronger effect = lower value; activity change, negative = inhibition, % at 7.5 µM (by protocol); 0.77% of 300,000 active;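 active = more than half of replicate wells show activity change below -50%, luminescence cut by over half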;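 note: luciferase reports HSF-1 transcriptional activity via heat shock element; 0% = median of DMSO wells and -100% = zero luminescence signal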
GAA30 counter = counter-screen for GAA850 frataxin promoter activators: GAA30 promoter activation; HEK293 lucGAA30 FXN promoter luciferase, 24 h; DMSO = 0%, 5 µM ipriflavone = 100%; 66% of 1,900 active; shares compounds with GAA850 FXN act; activation, % at 6 µM;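 active = mean activation above the mean of solvent-only control wells plus 3 SD, cut at about 22% in these data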;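 note: counterscreen of GAA850 promoter hits where activity marks nonselective or luminescence artifacts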
FXN GAA850 conf = GAA850 FXN promoter activation confirmation; shares compounds with GAA850 FXN act; AID 588351; 86% of 1,900 active; HEK293 lucGAA850 FXN promoter luciferase reporter, 24 h; 100% = activation by SAHA; activation, % at 6 µM;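 active = mean activation above a set limit taken from the primary screen, cut at about 8% in these data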;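 note: 0% = DMSO wells and 100% = 10 µM SAHA wells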
Numbers without * were called inactive; ? = inconclusive; · = no result given. An excerpt weighted towards active compounds, which were near 5.9% of everything screened.

SMILES	NR0B1 inh	AHR act	HSF1 activator	GAA850 FXN act	HSP90 refold inh	HSF1 inh	GAA30 counter	FXN GAA850 conf
COC(=O)c1ccc2c(=O)n(Cc3ccc(C(=O)NCCCN4CCC(C)CC4)cc3)c(=S)[nH]c2c1	-0.3	1.8	-9.1	1.9	2.8	12.5	·	·
Cc1ccc(-c2nn(-c3ccc(F)cc3)cc2C(=O)N2CCN(C3CCS(=O)(=O)C3)CC2)cc1 (stereo not given)	1.0	4.2	·	1.1	·	·	·	·
c1ccc(Cn2cnc3ccccc32)cc1	2.3	-1.7	·	10.9*	-3.8	·	119.8*	44.0*
Clc1ccc(Cn2cnc3ccccc32)cc1	-0.7	0.8	2.2	1.6	0.4	-6.6	·	·
CCCCC(=O)/C=C/n1c(=S)oc2ccccc21	0.4	1.7	216.9*	8.5*	-0.1	176.0	-19.8	23.2*
C=CCn1c(C)nnc1SCC(=O)c1[nH]c(C)c(C(C)=O)c1C	-0.3	40.7	-0.1	-1.8	1.8	-4.3	·	·
Cn1cncc1C#Cc1ccc2c(=O)c3ccccc3oc2c1	-0.2	-3.2	·	7.9*	·	·	67.5*	39.9*
Cc1ccc(NC(=O)c2oc3ccccc3c2NC(=O)c2ccc3c(c2)OCO3)cc1	-0.1	7.2	12.9	1.2	0.1	3.5	·	·
O=C(NC(=S)Nc1cccnc1Cl)c1ccco1	2.1	13.8	12.4	7.8*	-1.6	8.8	63.5*	20.4*
CC(C)N1C(=O)S/C(=C\c2ccc(-c3ccc(Cl)c(C(=O)O)c3)o2)C1=O	1.2	5.4	31.6	8.2*	9.3	16.4	115.6*	37.5*
CCN(N=O)c1ccc(C=C2C=Cc3ccccc32)cc1	3.2	·	·	3.4	·	·	·	·
N#CCc1nc(C(c2ccccc2)c2ccccc2)no1	0.0	-1.1	-4.8	1.3	5.0	-5.2	·	·
Oc1ccc(-c2csc(-c3cccnc3)n2)cc1O	1.1	4.8	42.0	13.8*	-6.8	26.3	62.1*	31.1*
CCOC(=O)[C@H]1[C@H]2COc3ccc(Br)cc3[C@@H]2N2C(=O)c3c(C)cc(C)cc3NC(=O)[C@@]12C	1.2	2.6	·	14.4*	·	·	28.3*	18.6*
CN=C1SC(CC(=O)Nc2ccc(N3CCOCC3)cc2)C(=O)N1C (stereo not given)	2.0	6.6	-2.2	12.8*	-1.3	-6.0	15.1	3.4
O=C(CSc1ncccn1)NC(=O)NC1CCCC1	0.6	·	·	2.3	·	·	·	·
CCC(C)n1c(C)cc(=O)n1C(C)CC (stereo not given)	0.8	·	·	0.7	·	·	·	·
Cc1nc(N)nc(N(C)c2ccccc2)c1Br	-1.6	·	·	0.6	·	·	·	·
CC(Cc1ccccc1)Nc1ncnc2c1ncn2C1OC(CO)C(O)C1O (stereo not given)	-0.3	-2.6	-2.0	8.7*	·	-1.7	54.9*	25.1*
Cc1ccc(NCC(=O)N/N=C\C(Br)=C\c2ccccc2)cc1	-0.8	17.0	145.3*	13.3*	1.5	109.9	15.0	10.7*
Cc1ccc(C(=O)NNC(=O)c2csc(N3CCOCC3)n2)s1	0.5	1.1	-17.1	0.6	·	-6.6	·	·
CCCNC(=O)c1ccccc1NC(=O)c1ccccc1N(C)S(=O)(=O)c1ccccc1	1.8	1.8	12.0	13.6*	-1.5	1.7	8.3	19.0*
CCCn1c2ccccc2c2cnn(CC(=O)NCCCN3CCN(c4ccccc4)CC3)c(=O)c21	-0.2	2.9	-3.5	-2.5	-1.6	0.5	·	·
Clc1ccccc1OCCn1cnc2ccccc21	0.2	-6.7	43.9	9.2*	4.1	25.0	41.0*	23.8*
CSCCC(NC(=O)c1ccco1)C(=O)NCC(c1ccccc1)N(C)C (stereo not given)	0.4	5.4	·	-0.8	·	·	·	·
SMILES	NR0B1 inh	AHR act	HSF1 activator	GAA850 FXN act	HSP90 refold inh	HSF1 inh	GAA30 counter	FXN GAA850 conf
CCC(C)(C)C1CCC2(CC1)NC(=O)N(CC(=O)N(C)CC(=O)Nc1ccccc1C(F)(F)F)C2=O (stereo not given)	-0.3	3.1	-8.3	0.5	1.9	-7.1	·	·
Cc1nc(=S)n(-c2ccccc2)[nH]1	0.1	6.8	8.3	2.8	-0.5	-2.8	·	·
O=C(N/N=C/C(Br)=C\c1ccccc1)c1ccc2nc[nH]c2c1	-1.4	17.7	124.5*	8.5*	0.7	94.8	37.9*	18.6*
Cc1c(C(=O)N2CCc3ccccc32)oc2c1C(=O)CC(C)(C)C2	2.5	·	·	11.1*	-0.6	·	113.4*	40.1*
COc1cc(CNc2ccc3[nH]c(=O)[nH]c3c2)ccc1OCc1ccccc1F	-0.3	-1.1	22.4	7.7*	-2.8	18.4	33.4*	19.7*
CCOC(=O)[C@@H]1[C@H]2COc3ccc(Br)cc3[C@@H]2N2C(=O)N(c3cccc(Cl)c3)C(=O)[C@@]12C	2.0	-0.7	·	9.9*	·	·	-8.5	0.1
CN(C)CCNC(=O)c1ccc(CS(=O)(=O)c2ccc(Br)cc2)o1	2.3	0.1	9.9	-0.3	-0.8	-6.2	·	·
c1ccc(C2=NN(c3ccccc3)CC2)cc1	4.3*	27.5	19.5	7.7*	-0.4	18.1	107.5*	30.2*
O=C(CCl)Nc1ccc(-c2ccccc2)cc1	-1.1	-0.6	-47.6	-12.5	3.5	?	·	·
Fc1cccc(Cn2ccc(-c3ccc4c(c3)OCO4)n2)c1	2.0	15.6	?	9.4*	1.2	25.2	84.2*	25.4*
O=Nc1c(-c2ccccc2)n(O)[n+]([O-])c1-c1ccccc1	-0.2	·	·	8.9*	·	·	75.2*	36.1*
O=C(CN(C(=O)c1csnn1)c1ccccc1C(F)(F)F)NCc1ccccc1	-1.2	-2.2	3.8	-0.5	-4.5	2.8	·	·
NNC(=O)c1ccc(CN2CCCCC2)o1	-0.4	0.4	13.1	0.3	-2.3	0.3	·	·
Cc1c(CCC(=O)NCC(=O)O)c(=O)oc2cc3occ(-c4ccccc4)c3cc12	-1.8	·	-0.7	9.4*	-0.3	0.4	2.4	0.8
COc1ccc(OC)c(NS(=O)(=O)c2ccc3[nH]c(=O)[nH]c3c2)c1	0.2	·	·	-1.1	·	·	·	·
CCOC(=O)[C@H]1[C@H]2COc3ccc(Br)cc3[C@@H]2N2C(=O)c3ccc(C)cc3NC(=O)[C@@]12C	1.9	1.0	·	-7.5	·	·	·	·
COc1cccc2sc(NNC(=O)C3=COCCO3)nc12	-1.0	13.1	-7.2	8.2*	-3.0	-6.7	86.3*	32.7*
